JMJD2A Tudor inh: inhibitors of human JMJD2A Tudor domain; O75164; AlphaScreen JMJD2A-Tudor / H3K4me3 peptide binding; Potency, µM (doses to about 114 µM), for inactives: top-dose activity change, negative = inhibition, usual class: inhibitors; hit rate 4.4% among 390,000; note: % is set by controls: 0 for no effect and ±100 for the full control effect; nearly all actives have a fitted effect of over 50% in size
GLS inh: glutaminase GLS (human) inhibition | O94925 | GLS enzymatic activity, qHTS titration | Potency, µM (titrated, usually from 45.5 µM), inactives show at the highest dose activity change, negative = inhibition, most hits filed as inhibitors | hit rate 0.21% among 410,000 | AID 624170; note: % is set by controls: 0 for no effect and ±100 for the full control effect
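Compounds were pin-transferred onto hKGA, after which L-glutamine (1 mM solution) and a detection mix of glutamate oxidase, HRP and Amplex Red were added. Initial and 30 min RT fluorescence reads were collected.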
HP1b chromo inh: inhibitors of HP1-beta chromodomain binding to methylated histone tails; P83916; hit rate 0.56% among 390,000; AlphaScreen HP1-beta / biotin-H3K9me3 peptide binding; Potency, µM (doses to about 114 µM), for the others: at the top dose activity change, negative = inhibition, usual class: inhibitors; note: nearly all actives have a fitted effect of over 70% in size
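Compound inhibition of the preformed complex between 50 nM HP1-beta and 50 nM biotinylated H3K9me3 peptide was read by AlphaScreen. Buffer was PBS pH 7.4 with 0.01% Tween-20. Incubations ran 30 min at room temperature, with 10 ug/mL donor/acceptor beads.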
BAZ2B inh: BAZ2B (human) inhibition | Potency, µM (doses to about 114 µM), inactives show at the highest dose activity change, negative = inhibition, most hits filed as inhibitors | Q9UIF8 | hit rate 4.4% among 360,000 | AID 504333 | AlphaScreen BAZ2B-H3K14Ac peptide displacement; note: % is set by controls: 0 for no effect and ±100 for the full control effect; nearly all actives have a fitted effect of over 60% in size
Target sequence (Q9UIF8 whole entry, looked up): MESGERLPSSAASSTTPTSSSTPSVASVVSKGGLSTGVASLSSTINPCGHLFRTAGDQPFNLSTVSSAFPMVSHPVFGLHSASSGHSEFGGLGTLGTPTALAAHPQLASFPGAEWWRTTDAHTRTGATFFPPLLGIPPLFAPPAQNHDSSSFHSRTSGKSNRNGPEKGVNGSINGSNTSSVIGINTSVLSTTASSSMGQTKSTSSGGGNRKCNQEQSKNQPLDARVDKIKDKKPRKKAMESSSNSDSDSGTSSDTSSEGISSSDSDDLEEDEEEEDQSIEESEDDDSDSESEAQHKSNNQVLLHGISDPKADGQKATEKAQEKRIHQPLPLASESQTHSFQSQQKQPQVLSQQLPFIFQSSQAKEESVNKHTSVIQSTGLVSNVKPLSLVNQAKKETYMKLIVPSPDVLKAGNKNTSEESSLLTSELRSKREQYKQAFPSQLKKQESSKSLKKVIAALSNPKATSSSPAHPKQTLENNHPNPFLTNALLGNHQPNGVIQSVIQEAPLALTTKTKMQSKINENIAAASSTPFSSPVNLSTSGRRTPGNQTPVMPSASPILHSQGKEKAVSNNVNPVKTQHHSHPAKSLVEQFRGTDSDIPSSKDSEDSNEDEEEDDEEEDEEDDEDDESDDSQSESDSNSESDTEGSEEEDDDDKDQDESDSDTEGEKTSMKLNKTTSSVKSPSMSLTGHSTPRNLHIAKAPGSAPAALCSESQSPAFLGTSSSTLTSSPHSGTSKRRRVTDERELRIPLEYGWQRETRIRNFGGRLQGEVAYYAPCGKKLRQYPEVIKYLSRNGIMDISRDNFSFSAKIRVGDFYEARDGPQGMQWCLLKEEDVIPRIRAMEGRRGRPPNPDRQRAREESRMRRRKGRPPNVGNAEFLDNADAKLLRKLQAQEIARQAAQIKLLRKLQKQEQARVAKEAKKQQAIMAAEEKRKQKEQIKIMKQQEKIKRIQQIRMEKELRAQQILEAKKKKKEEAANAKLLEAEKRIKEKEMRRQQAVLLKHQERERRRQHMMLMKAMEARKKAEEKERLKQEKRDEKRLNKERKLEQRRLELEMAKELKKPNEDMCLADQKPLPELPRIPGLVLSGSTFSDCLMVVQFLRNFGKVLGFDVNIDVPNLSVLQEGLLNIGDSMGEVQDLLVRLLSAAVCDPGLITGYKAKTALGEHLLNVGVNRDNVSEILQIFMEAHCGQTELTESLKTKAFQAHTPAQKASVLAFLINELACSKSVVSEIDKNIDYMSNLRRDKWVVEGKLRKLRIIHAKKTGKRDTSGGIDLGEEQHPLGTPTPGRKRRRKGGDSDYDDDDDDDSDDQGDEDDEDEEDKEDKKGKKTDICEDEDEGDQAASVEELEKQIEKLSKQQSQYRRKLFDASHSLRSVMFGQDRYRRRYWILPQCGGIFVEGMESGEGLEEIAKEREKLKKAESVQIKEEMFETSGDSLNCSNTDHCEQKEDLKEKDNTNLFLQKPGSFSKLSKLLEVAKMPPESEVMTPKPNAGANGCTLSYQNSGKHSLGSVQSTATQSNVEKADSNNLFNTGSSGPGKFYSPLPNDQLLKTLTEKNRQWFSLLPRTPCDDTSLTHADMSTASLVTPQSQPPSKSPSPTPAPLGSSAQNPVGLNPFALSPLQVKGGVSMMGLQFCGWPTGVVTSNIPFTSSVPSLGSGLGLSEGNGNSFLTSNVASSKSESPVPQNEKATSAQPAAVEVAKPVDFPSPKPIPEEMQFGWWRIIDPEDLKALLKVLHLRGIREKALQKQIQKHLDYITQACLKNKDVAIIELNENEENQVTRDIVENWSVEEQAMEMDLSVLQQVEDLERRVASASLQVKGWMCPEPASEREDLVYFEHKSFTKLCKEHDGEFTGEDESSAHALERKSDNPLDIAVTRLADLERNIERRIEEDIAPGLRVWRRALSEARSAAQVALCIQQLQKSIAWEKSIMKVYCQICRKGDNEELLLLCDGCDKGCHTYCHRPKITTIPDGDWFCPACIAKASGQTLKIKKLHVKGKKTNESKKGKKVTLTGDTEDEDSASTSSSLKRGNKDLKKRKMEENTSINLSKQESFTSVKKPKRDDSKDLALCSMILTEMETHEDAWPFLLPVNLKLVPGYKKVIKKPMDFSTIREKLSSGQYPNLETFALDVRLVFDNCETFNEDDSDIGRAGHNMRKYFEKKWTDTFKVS
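BAZ2B (50 nM) with biotin-H3(5-23)K14Ac peptide (50 nM) in PBS pH 7.4, 0.01% Tween-20, preformed 30 min, then compound 30 min at room temperature; top concentration 110uM. AlphaScreen streptavidin donor/nickel chelate acceptor beads (10 ug/mL final), 20 min dark, signal read.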
G9a block: inhibitors of human histone lysine methyltransferase G9a; Potency, µM (titrated, usually from 102 µM), for inactives: top-dose activity, negative = inhibition, hits mostly inhibitors; hit rate 8.8% among 350,000; G9a H3K9 monomethylation, AlphaScreen, 2 h; Q96KQ7; note: % is set by controls: 0 for no effect and ±100 for the full control effect; nearly all actives have a fitted effect of over 75% in size
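Enzyme 20 nM + cpd, 15 min RT; add b-H3K9 pep 500 nM / SAM 20 uM; 2 h RT; anti-H3K9me1 Ab 0.5 ug/mL + SA donor / anti-rabbit acceptor beads 20 ug/mL each, 10 min; AlphaScreen read.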
Active calls of the source: *; ? = inconclusive; · = not tested or not shown; ! = not confirmed by another sample; [ ] = another dose, or the depositor's remark. Most compounds without a hit are left out; they make up all but 10% or so of the library. Calls come from the whole dose curve; as a rule, active = well fitted curve in the direction sought with a large enough effect; inconclusive = small, poorly fitted or top-dose-only effect, or another doubt; inactive = no such curve, though single readings can be large; an effect the other way counts as inactive or inconclusive. Potency is the fitted concentration of half-maximal effect.

SMILES | JMJD2A Tudor inh | GLS inh | HP1b chromo inh | BAZ2B inh | G9a block
O=C1C=C(c2ccc(C(=O)O)c(Cl)c2)C[C@@H](c2ccc3c(c2)OCO3)C1 | 70.8µM* | -8.8% | 20.3% | · | ·
O=C1/C(=C\c2cccc(O)c2)SC(=S)N1Cc1ccccc1 | 44.7µM* | -2.1% | -26.2% | 39.8µM* | -10.6%[0.501 µM]
CCN(C(=O)CSc1nnc2c3ccccc3n(CC)c2n1)C1CCS(=O)(=O)C1 (stereo not given) | -27.0% | 2.3% | 6.7% | -35.9% | 79.4µM*
O=C1CCCN2N=C(SCC(=O)Nc3nc4ccccc4s3)SC2=N1 | -25.5% | -4.6% | 15.5% | ? | ?
CCCn1c(C)cc(C(=O)CSc2nc3nc(C)cc(C)n3n2)c1C | -31.5% | 4.6% | -0.2% | -31.4% | -9.8%[59 µM]
COc1ccc(-n2c(-c3ccc(Cl)cc3)cc3c2CC(C)(C)CC3=O)c(OC)c1 | 14.1µM* | 0.3% | ? | 11.2µM* | 12.6µM*
N#CCCn1c(=O)c(-c2ccc(Cl)cc2)nc2cnc(Nc3ccccc3)nc21 | · | · | · | · | 8.1%[0.501 µM]
CCOC(=O)C1(CC2CCCCO2)CCN(Cc2nccn2-c2cccc(C)c2)CC1 (stereo not given) | -24.1% | -3.8% | 10.5% | -19.7% | 13.6%
O=c1[nH]c(CN2CCCC2)nc2sc3c(c12)CCC3 | ? | 1.1% | 8.1% | ? | 39.8µM*
O=C(CCn1c2c(c3ccccc31)CCCC2)NNC(=O)c1ccccc1C(=O)O | -28.0% | 17.9% | 4.0% | 70.8µM* | ·
C/C(Cc1ccccc1)=N\NC(=O)CNC(=O)COc1cccc(C)c1 | -4.7% | 2.6% | 27.9% | -4.4% | ·
CCSc1nc2cc(S(=O)(=O)N3CCOCC3)ccc2o1 | 28.2µM* | -20.4% | ? | · | ·
Cc1ccc(OCCn2cc(/C=C3\C(=O)NN(c4ccccc4)C3=O)c3ccccc32)cc1 | ? | -11.1% | -9.5% | ? | -12.4%[59 µM]
O=C(Nc1nnc2n1CCS2)c1ccco1 | 1.58µM* | 0.0% | 19.7%[57 µM] | 12.6µM* | 1.78µM*
CCn1ccnc1CN(C)C(=O)CC1C(=O)NCCN1Cc1c(F)cccc1Cl (stereo not given) | -4.3% | -19.0% | 44.2% | -0.2% | ?
Cc1csc(CNc2ncnc3ccc(-c4c(C)noc4C)cc23)c1 | -31.7% | · | · | · | ·
Cc1cccc2c1cnn2C(=O)Nc1ccc(Br)cc1F | 10.1% | -3.9% | 24.2% | -6.0% | 35.5µM*
N=c1n(CCO)c2ccccc2n1CCOc1ccccc1 | 5.2% | -10.4% | 90.1% | -5.6% | -3.3%
C=C(C)COc1ccc2c(c1)CCC1C2CCC2(C)C(=O)C(=NO)CC12 (stereo not given) | -11.8% | 1.1% | 14.3% | · | ·
COc1ccc(NC(=O)c2ccco2)cc1NC(=O)c1cccc(C)c1OC | 20µM* | 5.0% | -9.0% | ? | -0.1%[59 µM]
COc1cc(/C=C2\N=C(C)OC2=O)cc(Cl)c1OC(C)=O | -1.1% | 31.8% | 11.0% | 0.9% | 39.8µM*
CC(=O)c1ccc(NC(=O)c2ccc3nc(-c4ccco4)c(-c4ccco4)nc3c2)cc1 | 44.7µM* | 14.1µM* | 8.91µM* | 11.2µM* | 1.78µM*
COc1ccc(CN2CCN(c3ncccn3)CC2)c(OC)c1 | ? | 3.3% | ? | -5.2% | ?
CC(=O)c1ccc2noc(-c3ccc(Cl)cc3)c2c1 | -14.0% | 7.6% | 35.8% | -13.3% | ?
O=C(c1cc(COc2ccc(F)cc2Cl)on1)N1CCN(C2CCCC2)CC1 | -17.2% | 12.6% | 42.5% | 1.4% | 86.6%
SMILES | JMJD2A Tudor inh | GLS inh | HP1b chromo inh | BAZ2B inh | G9a block
Cc1nc2scc(C)n2c(=O)c1S(=O)(=O)NC(C)c1ccccc1 (stereo not given) | 25.1µM* | -24.6% | 13.7% | -0.1% | 18.2%
CC1=C(C(=O)O)N2C(=O)C(NC(=O)C(N)c3ccc(O)cc3)C2SC1 (stereo not given) | · | · | · | · | -29.3%[2.33 µM]
CN(CC(=O)Nc1cccc(F)c1)CC(=O)Nc1ccccc1Oc1ccccc1 | 10µM* | -0.7% | ? | 25.1µM* | 8.91µM*
CCOC(=O)c1cnc2ccc(OC)cc2c1Nc1ccc2c(c1)OCCO2 | ? | 2.0% | -16.1% | ? | ?
O=C(NCCNc1ccc(Cl)cc1[N+](=O)[O-])c1cccnc1 | -20.8% | 0.0% | -5.6% | -30.2% | ?
CCN(CC)c1ccc(CN(C(=O)c2cc(OC)c(OC)c(OC)c2)C2CCS(=O)(=O)C2)cc1 (stereo not given) | ? | 26.9% | -4.8% | ? | 35.5µM*
CCC(C)OC(=O)c1[nH]c2c(c1C)C(=O)CC(c1ccc(N(C)C)cc1)C2 (stereo not given) | ? | -6.0% | -6.0% | ? | 14.1µM*
COC(=O)C(CC(C)C)N(Cc1cc(OC)cc(OC)c1)S(=O)(=O)c1ccccc1Br (stereo not given) | -2.9% | -2.2% | 41.8% | · | ·
CC1=CC(C)(C)Nc2ccc(OC(=O)CN3C(=O)c4cccc5cccc(c45)C3=O)cc21 | ? | -0.9% | -21.0% | 50.1µM* | 8.91µM*
O=C(Nc1ccc(S(=O)(=O)Nc2cnc3ccccc3n2)cc1)c1cc(F)c(F)cc1Cl | 79.4µM* | -8.7% | 5.5% | -19.7% | -0.1%
CC(C)(C)c1ccccc1OCCCCCNCCO | 3.16µM* | -0.4% | ? | ? | ?
CC(C)Nc1nnc(SCC(=O)c2c(N)n(Cc3ccccc3)c(=O)n(C)c2=O)s1 | 7.2% | 7.2% | 31.6% | 0.8%[57.1 µM] | -17.3%
CCOc1ccc2c(c1)C(=NNC(=O)c1ccccn1)c1cc(OCC)ccc1-2 | -24.3%[11.4 µM] | 0.6% | 52.5% | · | ·
CCOC(=O)Cn1c(=O)n(C2CCCCC2)c2nc(-c3c(F)cccc3Cl)nc(C(N)=O)c21 | ? | -14.1% | 13.5%[57 µM] | -30.0% | 10.5%[59 µM]
COc1ccccc1N1CCN(c2nc(C)nc3c2oc2ccccc23)CC1 | 44.7µM* | -9.5% | 4.9% | 50.1µM* | 39.8µM*
O=C(Nc1ccc(Cl)cc1)c1cc2c(cc1O)[nH]c1ccccc12 | -11.1% | 12.6µM* | -3.7% | -21.3% | ?
O=[N+]([O-])c1cccc2ccc(/C=C/c3cccc(Br)c3)nc12 | ? | -13.1% | -13.5% | ? | ?
COc1cc2c(cc1OC)CN(C(=O)c1ccc(Br)o1)CC2 | -12.8% | 19.5% | 15.6% | -21.2% | 50.1µM*
CCn1cc(C(=O)O)c(=O)c2cc(F)c(N3CCN(C(=S)NC(=O)c4c(OC)cccc4OC)CC3)cc21 | ? | 9.1% | 3.6% | 56.2µM* | 35.5µM*
CN1CCC(OC(c2ccccc2)c2ccccc2)CC1 | -3.4% | -7.2% | 28.8% | 3.9% | -36.3%[2.33 µM]
O=[N+]([O-])c1cccc(C=NNc2ccccc2)c1 | 39.8µM* | ? | ? | · | ·
O=c1c2ccccc2[nH]c(=S)n1CCCN1CCN(c2ccccc2)CC1 | -17.7% | -7.8% | -4.9%[57 µM] | -2.9% | -21.9%
COc1ccccc1C(=O)N1CCN(Cc2c[nH]c3ccccc23)CC1 | 17.8µM* | 12.1% | ? | 50.1µM* | -19.9%
O=[N+]([O-])c1ccccc1CN1CCN(Cc2c[nH]c3ccccc23)CC1 | 10µM* | 7.2% | ? | 50.1µM* | 31.6µM*
Cc1ccc(NC(=O)CCC(=O)N2Cc3ccccc3Oc3ncccc32)cc1F | -21.7% | 21.2% | 15.8% | -0.4%[57.1 µM] | 10.6%[59 µM]
Cc1ccc2nc(C3CCN(C(=O)c4ccco4)CC3)[nH]c2c1 | ? | -3.6% | 51.1% | ? | 56.2µM*
